Results filed as inconclusive are left out. A call without a number means that no potency is given here. Active and inactive are the calls of the source. Calls follow the shape of the dose curve; as a rule, active = well fitted curve in the direction sought with a large enough effect in the repeat runs; inconclusive = weak or mixed curves; inactive = no such curve, though single readings can be large; an effect the other way counts as inactive or inconclusive.
Legend:
[1] = biological target: Cytochrome P450 2D6 (Homo sapiens) (UniProt P10635); test: Cytochrome P450 Family 2 Subfamily D Member 6 (CYP2D6) small molecule antagonists: luciferase reporter qHTS assay (AID 1671196); also: nearly all actives have a fitted effect of over 50% in size
How it was run: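 Room-temperature luminescent CYP2D6 activity assay: compound preincubated 10 min with enzyme–substrate mix, NADPH-initiated reaction 1 h, detection reagent 20 min before reading.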

[2] = biological target: Cytochrome P450 2C19 (Homo sapiens) (UniProt P33261); test: Cytochrome P450 Family 2 Subfamily C Member 19 (CYP2C19) small molecule antagonists: luciferase reporter qHTS assay (AID 1671197); also: nearly all actives have a fitted effect of over 65% in size
How it was run: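 Relative luminescence units recorded 20 min after the detection reagent stopped a 1 h, 37C CYP2C19 reaction on proluciferin substrate, which was started by NADPH regeneration following 10 min room-temperature compound preincubation; ketoconazole positive control.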

[3] = biological target: Cytochrome P450 2C9 (Homo sapiens) (UniProt P11712); test: Cytochrome P450 Family 2 Subfamily C Member 9 (CYP2C9) small molecule antagonists: luciferase reporter qHTS assay (AID 1671198); also: nearly all actives have a fitted effect of over 50% in size
How it was run: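 P450-Glo proluciferin substrate with CYP2C9 enzyme; 10 min RT preincubation, then NADPH regeneration 1 h at 37C; luciferin detection reagent 20 min RT, luminescence in relative luminescence units.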

[4] = biological target: Voltage-gated inwardly rectifying potassium channel KCNH2 (Homo sapiens) (UniProt Q12809); test: Human Ether-a-go-go-Related Gene (hERG) channel small molecule antagonists: fluorescence cell-based qHTS assay (AID 1671200); also: nearly all actives have a fitted effect of over 50% in size
How it was run: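 Cell line hERG-U2OS; dye FluxOR II, 1 h RT dark; Tl+ stimulus; ex 480/em 540 nm, read each second for 2 min.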

[5] = biological target: Cytochrome P450 3A4 (Homo sapiens) (UniProt P08684); test: Cytochrome P450 Family 3 Subfamily A Member 4 (CYP3A4) small molecule antagonists: luciferase reporter qHTS assay (AID 1671201); also: nearly all actives have a fitted effect of over 50% in size
How it was run: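 Room-temperature assay throughout: 10 min compound–enzyme/substrate preincubation, 1 h reaction after NADPH regeneration solution, 20 min detection. Luciferin formed from proluciferin substrate is quantified by luminescence.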
Potency is read from the fitted curve at half-maximal effect.

Cytochrome P450 2C9 (Homo sapiens), sequence (P11712 whole entry, looked up): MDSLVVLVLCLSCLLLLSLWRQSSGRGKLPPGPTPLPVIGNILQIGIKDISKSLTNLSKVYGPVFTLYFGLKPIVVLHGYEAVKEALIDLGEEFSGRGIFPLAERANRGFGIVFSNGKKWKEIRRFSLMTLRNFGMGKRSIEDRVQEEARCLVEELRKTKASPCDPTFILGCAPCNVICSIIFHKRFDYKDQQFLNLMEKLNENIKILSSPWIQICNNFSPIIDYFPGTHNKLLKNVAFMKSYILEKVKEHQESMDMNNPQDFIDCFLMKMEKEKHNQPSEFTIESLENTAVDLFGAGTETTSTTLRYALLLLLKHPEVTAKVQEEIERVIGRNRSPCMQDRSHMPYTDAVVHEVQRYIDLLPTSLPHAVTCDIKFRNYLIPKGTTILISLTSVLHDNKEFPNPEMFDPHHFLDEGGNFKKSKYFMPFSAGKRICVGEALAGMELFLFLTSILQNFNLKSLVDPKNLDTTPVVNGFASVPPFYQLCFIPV
Cytochrome P450 2D6 (Homo sapiens), sequence (P10635 whole entry, looked up): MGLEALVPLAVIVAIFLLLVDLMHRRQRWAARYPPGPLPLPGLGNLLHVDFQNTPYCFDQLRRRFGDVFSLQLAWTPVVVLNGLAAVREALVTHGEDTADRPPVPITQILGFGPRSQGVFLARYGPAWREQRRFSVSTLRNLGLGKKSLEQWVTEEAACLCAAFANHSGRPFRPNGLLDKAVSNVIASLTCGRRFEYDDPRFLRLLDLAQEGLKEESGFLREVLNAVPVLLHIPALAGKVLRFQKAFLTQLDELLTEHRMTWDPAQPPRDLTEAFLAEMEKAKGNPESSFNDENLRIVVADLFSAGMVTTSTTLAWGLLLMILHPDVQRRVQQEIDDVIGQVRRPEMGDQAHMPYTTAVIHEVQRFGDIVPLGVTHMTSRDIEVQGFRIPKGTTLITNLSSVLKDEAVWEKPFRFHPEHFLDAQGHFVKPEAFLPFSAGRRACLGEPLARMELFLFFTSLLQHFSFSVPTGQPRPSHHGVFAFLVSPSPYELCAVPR
Cytochrome P450 2C19 (Homo sapiens), sequence (P33261 whole entry, looked up): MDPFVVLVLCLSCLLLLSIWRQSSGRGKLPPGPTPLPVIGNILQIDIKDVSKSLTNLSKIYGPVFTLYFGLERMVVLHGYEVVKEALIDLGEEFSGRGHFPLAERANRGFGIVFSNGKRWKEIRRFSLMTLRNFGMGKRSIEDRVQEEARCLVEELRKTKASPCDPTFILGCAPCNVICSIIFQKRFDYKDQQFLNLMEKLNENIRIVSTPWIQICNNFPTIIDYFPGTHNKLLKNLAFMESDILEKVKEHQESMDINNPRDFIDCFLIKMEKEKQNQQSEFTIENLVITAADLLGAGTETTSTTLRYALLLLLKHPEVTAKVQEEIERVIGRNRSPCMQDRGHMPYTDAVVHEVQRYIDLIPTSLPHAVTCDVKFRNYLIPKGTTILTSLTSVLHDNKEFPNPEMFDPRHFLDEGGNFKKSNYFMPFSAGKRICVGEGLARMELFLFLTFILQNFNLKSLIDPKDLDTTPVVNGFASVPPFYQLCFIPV
Voltage-gated inwardly rectifying potassium channel KCNH2 (Homo sapiens), sequence (Q12809 whole entry, looked up): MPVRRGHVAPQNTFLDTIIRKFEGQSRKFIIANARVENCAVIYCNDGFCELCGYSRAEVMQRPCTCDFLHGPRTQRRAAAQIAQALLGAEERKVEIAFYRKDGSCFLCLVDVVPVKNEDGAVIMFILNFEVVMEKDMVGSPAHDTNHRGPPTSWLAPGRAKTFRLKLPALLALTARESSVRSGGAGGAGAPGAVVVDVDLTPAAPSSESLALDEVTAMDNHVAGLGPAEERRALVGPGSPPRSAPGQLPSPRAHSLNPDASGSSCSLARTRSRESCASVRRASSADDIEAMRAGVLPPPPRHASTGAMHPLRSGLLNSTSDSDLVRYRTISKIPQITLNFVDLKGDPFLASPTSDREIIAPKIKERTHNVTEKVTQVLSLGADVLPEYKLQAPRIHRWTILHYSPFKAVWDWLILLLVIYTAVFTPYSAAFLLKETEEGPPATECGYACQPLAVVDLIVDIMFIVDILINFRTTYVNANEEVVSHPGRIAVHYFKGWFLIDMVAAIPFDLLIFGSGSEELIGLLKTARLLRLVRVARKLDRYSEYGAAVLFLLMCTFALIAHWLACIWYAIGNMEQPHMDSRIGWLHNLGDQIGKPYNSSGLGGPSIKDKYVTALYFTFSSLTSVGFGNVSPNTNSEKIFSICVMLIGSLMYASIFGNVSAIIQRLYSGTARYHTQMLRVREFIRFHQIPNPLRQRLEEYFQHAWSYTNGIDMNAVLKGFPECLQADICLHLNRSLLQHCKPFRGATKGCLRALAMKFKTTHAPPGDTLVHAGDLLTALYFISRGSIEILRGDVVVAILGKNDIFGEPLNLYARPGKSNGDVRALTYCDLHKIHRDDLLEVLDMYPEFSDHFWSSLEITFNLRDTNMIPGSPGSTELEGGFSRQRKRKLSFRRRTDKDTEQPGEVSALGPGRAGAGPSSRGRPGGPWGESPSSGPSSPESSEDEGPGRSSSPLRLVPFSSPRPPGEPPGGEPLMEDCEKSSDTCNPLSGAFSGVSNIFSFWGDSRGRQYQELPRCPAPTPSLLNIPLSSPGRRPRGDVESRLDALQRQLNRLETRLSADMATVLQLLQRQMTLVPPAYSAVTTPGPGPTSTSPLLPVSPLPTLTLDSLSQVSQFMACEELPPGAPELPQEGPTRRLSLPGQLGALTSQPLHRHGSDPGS
Cytochrome P450 3A4 (Homo sapiens), sequence (P08684 whole entry, looked up): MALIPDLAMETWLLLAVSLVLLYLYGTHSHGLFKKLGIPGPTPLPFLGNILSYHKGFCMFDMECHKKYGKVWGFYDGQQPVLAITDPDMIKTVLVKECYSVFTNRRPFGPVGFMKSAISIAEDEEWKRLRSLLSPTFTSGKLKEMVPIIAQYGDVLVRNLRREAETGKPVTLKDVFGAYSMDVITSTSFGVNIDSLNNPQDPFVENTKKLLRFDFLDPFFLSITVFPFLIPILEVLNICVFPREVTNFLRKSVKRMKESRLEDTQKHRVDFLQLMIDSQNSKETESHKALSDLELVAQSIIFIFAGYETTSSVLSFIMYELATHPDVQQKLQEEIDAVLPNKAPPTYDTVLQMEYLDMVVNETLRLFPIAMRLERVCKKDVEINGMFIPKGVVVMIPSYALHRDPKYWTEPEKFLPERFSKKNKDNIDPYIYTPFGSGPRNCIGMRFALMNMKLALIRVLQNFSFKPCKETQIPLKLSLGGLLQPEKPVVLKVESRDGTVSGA

SMILES	Potency [1]	Potency [2]	Potency [3]	Potency [4]	Potency [5]
O=C1C=CCCC1	inactive	inactive	inactive	inactive	inactive
CCCCCC1CCC(=O)O1 (stereo not drawn)	inactive	inactive	89.4 µM (active)	inactive	inactive
CC(C)NC(=O)c1ccccc1N	inactive	inactive	inactive	inactive	–
Cc1ccccc1CCO	inactive	inactive	inactive	inactive	inactive
CCOC(=O)CC(O)(CC(=O)OCC)C(=O)OCC	inactive	35.6 µM (active)	8.94 µM (active)	inactive	inactive
NCCOCCOCCN	25.2 µM (active)	inactive	inactive	inactive	inactive
CCCCOC(=O)CC#N	5.27 µM (active)	7.44 µM (active)	7.44 µM (active)	inactive	inactive
Cc1cc(C)c(C)c(O)c1	inactive	inactive	inactive	inactive	inactive
COc1ccc(C(=O)Nc2ccccc2)cc1[N+](=O)[O-]	40.2 µM (active)	35.9 µM (active)	35.9 µM (active)	inactive	35.9 µM (active)
CC(COc1ccccc1)NC(C)C(O)c1ccc(O)cc1 (stereo not drawn)	0.55 µM (active)	8.71 µM (active)	15.5 µM (active)	inactive	inactive
N#Cc1ccc(CC(=O)c2cccc(C(F)(F)F)c2)cc1	63.3 µM (active)	20 µM (active)	35.6 µM (active)	27.5 µM (active)	inactive
N#CCCCC(C#N)CCC#N (stereo not drawn)	inactive	inactive	39.9 µM (active)	inactive	inactive
OCC(O)c1ccccc1 (stereo not drawn)	inactive	inactive	inactive	inactive	inactive
CC(C)CCCCCOC(=O)CS	25.2 µM (active)	inactive	71 µM (active)	inactive	–
O=C(O)c1cc(C(=O)O)cc([N+](=O)[O-])c1	inactive	inactive	inactive	inactive	inactive
CCCCCCCCCC(C)C=O (stereo not drawn)	inactive	inactive	44.8 µM (active)	inactive	inactive
CC1=C(C)C(=O)C(C(CCCCCC(=O)O)c2ccccc2)=C(C)C1=O (stereo not drawn)	inactive	24.5 µM (active)	17.4 µM (active)	inactive	inactive
Cc1c(Cl)cccc1Nc1ccccc1C(=O)O	inactive	inactive	17.4 µM (active)	inactive	inactive
CCOC(OCC)OCC	inactive	inactive	inactive	inactive	inactive
C=CC(C)CCC=C(C)C (stereo not drawn)	inactive	inactive	inactive	inactive	inactive
CCCc1ccc(OC)cc1	inactive	63.7 µM (active)	–	inactive	inactive
O=C(O)CNc1ccccc1	inactive	inactive	–	inactive	inactive
CC(C)CCCCCCCOC(=O)c1ccc(C(=O)OCCCCCCCC(C)C)c(C(=O)OCCCCCCCC(C)C)c1	inactive	inactive	–	inactive	–
CCCCC(CC)COCCC#N (stereo not drawn)	inactive	inactive	–	inactive	inactive
